Results taken from the supplement of paper PMC11732987, “Enantioselective OTUD7B fragment discovery through chemoproteomics screening and high-throughput optimisation” (Communications Chemistry, 2025).

What was measured:
Test in all cases: log2 ratio of Biotin-Ahx-Ub-VS probe labelling (fragment/DMSO); higher = less target engagement (more negative = stronger competition), active = hit call of the paper (q ≤ 0.05, log2 ratio ≤ -1)
Conditions in all cases: compound concentration: 200 uM; treatment time: 3 h
USP19 = target: T1, USP19 (UniProt O94966)
T1 sequence (whole entry): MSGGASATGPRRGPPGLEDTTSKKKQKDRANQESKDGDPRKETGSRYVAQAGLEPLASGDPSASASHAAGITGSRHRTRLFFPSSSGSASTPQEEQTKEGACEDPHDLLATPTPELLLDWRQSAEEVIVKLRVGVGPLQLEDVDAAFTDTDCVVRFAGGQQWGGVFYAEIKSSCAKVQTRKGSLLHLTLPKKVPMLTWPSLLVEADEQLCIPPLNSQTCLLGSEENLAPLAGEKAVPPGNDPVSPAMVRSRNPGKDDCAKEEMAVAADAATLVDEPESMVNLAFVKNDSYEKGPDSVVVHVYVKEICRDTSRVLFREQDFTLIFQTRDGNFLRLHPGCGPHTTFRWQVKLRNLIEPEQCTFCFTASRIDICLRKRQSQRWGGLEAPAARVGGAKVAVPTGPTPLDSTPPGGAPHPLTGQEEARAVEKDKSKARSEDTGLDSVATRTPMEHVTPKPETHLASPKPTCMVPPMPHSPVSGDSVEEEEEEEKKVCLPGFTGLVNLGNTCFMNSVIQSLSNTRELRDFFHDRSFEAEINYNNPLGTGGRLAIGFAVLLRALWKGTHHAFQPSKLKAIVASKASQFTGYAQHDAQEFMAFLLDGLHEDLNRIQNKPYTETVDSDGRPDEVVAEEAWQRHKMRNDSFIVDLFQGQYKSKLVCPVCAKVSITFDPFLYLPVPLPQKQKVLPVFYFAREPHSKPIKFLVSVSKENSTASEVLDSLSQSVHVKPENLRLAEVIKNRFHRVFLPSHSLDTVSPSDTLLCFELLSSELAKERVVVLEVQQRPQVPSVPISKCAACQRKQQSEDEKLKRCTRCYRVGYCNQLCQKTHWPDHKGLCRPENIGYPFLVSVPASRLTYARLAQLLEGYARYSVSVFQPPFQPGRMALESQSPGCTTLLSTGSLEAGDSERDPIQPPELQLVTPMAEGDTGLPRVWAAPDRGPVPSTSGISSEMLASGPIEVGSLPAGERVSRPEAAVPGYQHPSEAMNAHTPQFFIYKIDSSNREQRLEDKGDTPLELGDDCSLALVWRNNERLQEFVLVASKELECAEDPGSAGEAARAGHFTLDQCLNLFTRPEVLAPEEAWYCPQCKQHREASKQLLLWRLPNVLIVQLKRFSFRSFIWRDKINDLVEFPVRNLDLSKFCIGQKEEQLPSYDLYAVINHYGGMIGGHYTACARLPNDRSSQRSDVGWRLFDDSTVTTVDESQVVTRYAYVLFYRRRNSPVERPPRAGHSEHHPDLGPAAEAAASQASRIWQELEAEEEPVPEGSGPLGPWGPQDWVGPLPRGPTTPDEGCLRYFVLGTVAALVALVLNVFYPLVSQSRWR
Procedure, shortened: (§1)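 HEK293T lysate (495 µg per sample, in Tris/CHAPS/IGEPAL buffer with protease inhibitors) was treated in triplicate with fragment at 200 µM or with DMSO for 3 h. It was then treated with Biotin-Ahx-Ub-VS (0.5 µM final) for 1 h. Labelled DUBs were NeutrAvidin-enriched, digested with LysC and trypsin, and run by diaPASEF LC-MS/MS. Spectronaut label-free quantities were global-median-normalised. Values are average log2 ratios fragment/DMSO by unpaired t-test, using proteins with ≥2 unique peptides.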

USP22 = target: T2, USP22 (UniProt Q9UPT9)
T2 sequence (whole entry): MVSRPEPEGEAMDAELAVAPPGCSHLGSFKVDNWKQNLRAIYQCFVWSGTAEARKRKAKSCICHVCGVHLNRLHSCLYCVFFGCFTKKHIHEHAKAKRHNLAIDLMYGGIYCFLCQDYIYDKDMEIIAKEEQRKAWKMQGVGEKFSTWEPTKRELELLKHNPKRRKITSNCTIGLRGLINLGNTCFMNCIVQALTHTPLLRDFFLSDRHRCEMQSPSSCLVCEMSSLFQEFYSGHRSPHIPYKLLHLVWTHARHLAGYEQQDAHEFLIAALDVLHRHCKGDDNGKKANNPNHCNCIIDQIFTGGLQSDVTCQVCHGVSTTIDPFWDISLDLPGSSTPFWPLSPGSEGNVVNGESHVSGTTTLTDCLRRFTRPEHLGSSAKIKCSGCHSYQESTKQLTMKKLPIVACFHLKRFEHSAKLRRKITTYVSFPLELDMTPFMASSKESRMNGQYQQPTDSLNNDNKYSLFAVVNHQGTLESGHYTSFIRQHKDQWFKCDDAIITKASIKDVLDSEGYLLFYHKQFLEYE
Procedure, shortened: as §1

USP24 = USP24 (UniProt Q9UPU5)
USP24, sequence (Q9UPU5 whole entry): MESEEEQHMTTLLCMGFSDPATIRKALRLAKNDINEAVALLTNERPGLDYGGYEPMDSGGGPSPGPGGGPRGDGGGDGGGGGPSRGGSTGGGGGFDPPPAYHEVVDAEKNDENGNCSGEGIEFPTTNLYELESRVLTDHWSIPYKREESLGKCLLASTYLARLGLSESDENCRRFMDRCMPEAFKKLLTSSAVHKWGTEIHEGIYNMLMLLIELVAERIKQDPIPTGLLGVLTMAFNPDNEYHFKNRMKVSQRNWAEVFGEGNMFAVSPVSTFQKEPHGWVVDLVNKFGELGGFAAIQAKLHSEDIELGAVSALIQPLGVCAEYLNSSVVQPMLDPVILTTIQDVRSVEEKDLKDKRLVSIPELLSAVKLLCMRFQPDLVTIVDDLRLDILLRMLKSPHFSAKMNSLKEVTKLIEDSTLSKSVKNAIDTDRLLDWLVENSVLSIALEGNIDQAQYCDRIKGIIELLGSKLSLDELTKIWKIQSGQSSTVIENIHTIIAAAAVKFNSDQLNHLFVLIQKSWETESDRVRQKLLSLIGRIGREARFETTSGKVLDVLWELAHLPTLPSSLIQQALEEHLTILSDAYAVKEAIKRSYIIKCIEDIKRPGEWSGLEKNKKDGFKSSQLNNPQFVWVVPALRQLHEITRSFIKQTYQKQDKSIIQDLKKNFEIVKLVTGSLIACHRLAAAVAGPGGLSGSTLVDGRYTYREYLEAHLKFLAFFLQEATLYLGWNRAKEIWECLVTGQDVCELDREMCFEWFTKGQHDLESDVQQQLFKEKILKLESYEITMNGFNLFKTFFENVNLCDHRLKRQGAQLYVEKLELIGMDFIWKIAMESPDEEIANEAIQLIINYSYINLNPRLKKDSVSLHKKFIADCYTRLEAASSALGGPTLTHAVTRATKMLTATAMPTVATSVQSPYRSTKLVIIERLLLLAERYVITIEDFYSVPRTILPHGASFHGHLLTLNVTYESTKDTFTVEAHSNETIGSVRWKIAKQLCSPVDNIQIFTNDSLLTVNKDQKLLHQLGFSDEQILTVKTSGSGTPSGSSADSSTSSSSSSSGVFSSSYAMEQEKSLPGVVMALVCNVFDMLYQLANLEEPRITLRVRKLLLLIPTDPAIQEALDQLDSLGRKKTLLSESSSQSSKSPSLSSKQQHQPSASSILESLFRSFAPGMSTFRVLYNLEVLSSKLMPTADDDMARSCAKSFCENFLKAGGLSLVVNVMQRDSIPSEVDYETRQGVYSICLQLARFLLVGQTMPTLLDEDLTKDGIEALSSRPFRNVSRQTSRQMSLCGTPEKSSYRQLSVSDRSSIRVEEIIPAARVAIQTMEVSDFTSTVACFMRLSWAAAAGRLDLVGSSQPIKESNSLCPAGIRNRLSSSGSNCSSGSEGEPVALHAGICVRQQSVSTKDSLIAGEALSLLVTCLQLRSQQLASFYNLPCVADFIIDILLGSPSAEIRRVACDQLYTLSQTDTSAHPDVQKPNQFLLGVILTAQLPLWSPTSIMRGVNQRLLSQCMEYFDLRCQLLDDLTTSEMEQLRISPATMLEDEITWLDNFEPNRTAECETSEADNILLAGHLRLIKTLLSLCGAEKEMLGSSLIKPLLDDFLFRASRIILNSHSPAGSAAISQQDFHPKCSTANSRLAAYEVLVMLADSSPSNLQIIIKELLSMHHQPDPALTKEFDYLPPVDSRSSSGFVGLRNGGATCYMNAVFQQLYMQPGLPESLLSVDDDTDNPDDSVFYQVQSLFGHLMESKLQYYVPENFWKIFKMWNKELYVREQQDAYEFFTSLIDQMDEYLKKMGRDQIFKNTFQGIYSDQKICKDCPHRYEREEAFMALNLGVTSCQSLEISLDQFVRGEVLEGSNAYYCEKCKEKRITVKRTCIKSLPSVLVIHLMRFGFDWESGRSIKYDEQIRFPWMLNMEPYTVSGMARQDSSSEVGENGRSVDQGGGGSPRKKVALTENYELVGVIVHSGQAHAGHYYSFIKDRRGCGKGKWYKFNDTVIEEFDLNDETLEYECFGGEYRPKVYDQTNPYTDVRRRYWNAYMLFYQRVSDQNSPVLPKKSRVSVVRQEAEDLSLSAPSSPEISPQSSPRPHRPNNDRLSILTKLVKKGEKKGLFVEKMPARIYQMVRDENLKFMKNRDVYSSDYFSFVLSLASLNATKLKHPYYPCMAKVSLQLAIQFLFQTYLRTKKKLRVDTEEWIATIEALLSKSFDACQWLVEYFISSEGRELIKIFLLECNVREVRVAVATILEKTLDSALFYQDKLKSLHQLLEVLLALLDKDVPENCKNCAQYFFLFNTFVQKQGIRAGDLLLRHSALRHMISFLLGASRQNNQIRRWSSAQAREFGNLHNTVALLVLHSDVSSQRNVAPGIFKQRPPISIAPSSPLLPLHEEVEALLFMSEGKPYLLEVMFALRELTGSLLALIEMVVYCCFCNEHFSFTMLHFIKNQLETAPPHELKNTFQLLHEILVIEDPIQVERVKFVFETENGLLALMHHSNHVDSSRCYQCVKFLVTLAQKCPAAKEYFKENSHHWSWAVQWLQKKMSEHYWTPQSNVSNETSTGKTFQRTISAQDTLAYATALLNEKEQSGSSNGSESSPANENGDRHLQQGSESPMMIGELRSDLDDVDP
Procedure, shortened: as §1

USP25 = target: T3, USP25 (UniProt Q9UHP3)
T3 sequence (whole entry): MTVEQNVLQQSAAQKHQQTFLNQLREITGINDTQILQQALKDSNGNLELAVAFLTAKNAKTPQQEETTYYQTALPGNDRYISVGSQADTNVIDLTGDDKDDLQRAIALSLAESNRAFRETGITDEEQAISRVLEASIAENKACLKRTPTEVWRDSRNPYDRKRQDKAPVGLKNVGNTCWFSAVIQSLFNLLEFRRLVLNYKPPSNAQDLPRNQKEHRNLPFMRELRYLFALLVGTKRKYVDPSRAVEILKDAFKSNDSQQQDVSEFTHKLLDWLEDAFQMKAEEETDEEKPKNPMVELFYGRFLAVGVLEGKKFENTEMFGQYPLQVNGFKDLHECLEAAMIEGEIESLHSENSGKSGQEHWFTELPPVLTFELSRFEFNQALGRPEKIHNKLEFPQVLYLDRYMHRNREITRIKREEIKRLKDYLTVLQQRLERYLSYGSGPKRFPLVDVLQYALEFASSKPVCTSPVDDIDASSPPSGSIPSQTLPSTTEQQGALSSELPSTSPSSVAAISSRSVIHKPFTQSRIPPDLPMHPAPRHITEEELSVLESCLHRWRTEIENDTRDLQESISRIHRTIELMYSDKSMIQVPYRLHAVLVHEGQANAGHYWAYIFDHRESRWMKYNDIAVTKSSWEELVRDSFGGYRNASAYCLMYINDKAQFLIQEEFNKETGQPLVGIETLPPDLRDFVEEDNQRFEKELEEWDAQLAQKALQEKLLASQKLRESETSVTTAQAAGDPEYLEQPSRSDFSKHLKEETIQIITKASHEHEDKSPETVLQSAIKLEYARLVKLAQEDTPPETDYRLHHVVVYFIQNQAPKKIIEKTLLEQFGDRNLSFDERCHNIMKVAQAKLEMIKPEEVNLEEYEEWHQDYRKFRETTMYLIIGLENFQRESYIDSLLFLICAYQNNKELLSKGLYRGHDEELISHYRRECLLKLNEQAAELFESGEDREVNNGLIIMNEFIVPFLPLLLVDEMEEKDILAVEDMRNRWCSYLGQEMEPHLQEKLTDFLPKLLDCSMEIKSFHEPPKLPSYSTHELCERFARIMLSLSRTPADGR
Procedure, shortened: as §1

USP28 = target: T4, USP28 (UniProt Q96RU2)
T4 sequence (whole entry): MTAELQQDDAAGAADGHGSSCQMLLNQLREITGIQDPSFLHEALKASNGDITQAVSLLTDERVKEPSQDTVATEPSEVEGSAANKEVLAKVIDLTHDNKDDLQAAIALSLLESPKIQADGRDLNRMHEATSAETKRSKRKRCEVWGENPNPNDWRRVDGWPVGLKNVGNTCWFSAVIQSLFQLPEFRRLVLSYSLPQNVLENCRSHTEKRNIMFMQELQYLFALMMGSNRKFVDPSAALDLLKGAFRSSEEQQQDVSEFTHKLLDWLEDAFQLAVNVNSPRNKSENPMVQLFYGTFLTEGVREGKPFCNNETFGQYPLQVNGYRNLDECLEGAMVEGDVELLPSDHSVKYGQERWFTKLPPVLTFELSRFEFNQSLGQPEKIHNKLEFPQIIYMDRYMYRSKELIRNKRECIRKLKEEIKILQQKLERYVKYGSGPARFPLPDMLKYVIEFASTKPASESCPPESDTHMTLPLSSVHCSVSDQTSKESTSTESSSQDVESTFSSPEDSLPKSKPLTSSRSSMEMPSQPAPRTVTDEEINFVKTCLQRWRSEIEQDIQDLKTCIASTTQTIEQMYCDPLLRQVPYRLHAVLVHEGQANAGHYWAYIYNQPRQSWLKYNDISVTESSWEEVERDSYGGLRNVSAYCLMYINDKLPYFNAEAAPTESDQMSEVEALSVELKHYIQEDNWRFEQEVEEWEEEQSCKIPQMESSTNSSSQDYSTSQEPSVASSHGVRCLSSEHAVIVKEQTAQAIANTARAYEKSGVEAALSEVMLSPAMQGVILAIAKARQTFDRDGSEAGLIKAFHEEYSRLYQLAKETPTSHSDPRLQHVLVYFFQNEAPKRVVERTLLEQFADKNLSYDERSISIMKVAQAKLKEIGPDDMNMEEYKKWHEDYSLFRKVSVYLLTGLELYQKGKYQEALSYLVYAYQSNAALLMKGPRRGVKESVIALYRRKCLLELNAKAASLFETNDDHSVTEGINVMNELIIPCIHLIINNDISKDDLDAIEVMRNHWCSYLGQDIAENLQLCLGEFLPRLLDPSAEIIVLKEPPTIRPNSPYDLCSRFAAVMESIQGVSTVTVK
Procedure, shortened: as §1

Measured: log2 ratio of Biotin-Ahx-Ub-VS probe labelling

Cc1cccc(N(CCC#N)C(=O)CCl)c1C
inactive: USP19 0.16 | USP22 -0.11 | USP24 -0.0767 | USP25 0.00615 | USP28 -0.253
